Bioassay records deposited in PubChem BioAssay by several laboratories.
An excerpt weighted towards active compounds, which were near 1.2% of everything screened.
Gli-Sufu antag: Gli-Sufu pathway antagonists, primary screen, luciferase luminescence, Sufu-KO-LIGHT cells, uHTS | Sufu-KO-LIGHT fibroblasts, Gli luciferase reporter luminescence | inhibition, % at 5 µM | 0.74% of 340,000 active;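 active = inhibition above about 55%, limit read from the data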;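 also: 0% = DMSO-treated cells and 100% = wells with medium but no cells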
SRC3 inh: SRC3 coactivator transcriptional activity inhibitors, primary screen, cell-based, luminescence; Nuclear receptor coactivator 3 (Homo sapiens), Q9Y6Q9; HEK293 GAL4-SRC3 luciferase reporter; inhibition, % at 3.6 µM; 0.17% of 360,000 active;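 active = inhibition above a per-campaign cutoff, the mean of all compounds plus 3 SD, cut at about 60% in these data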;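 also: 0% = DMSO-treated cells and 100% = gossypol-treated cells at 36 µM; higher means less SRC3-driven luciferase light from the GAL4 reporter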
NCOA2 inhibitor: inhibition of GAL4-SRC2 driven luciferase reporter, primary screen, SRC2 inhibitor project, cell-based, luminescence; HEK293 GAL4-SRC2 luciferase reporter; 0.17% of 370,000 active; inhibition, % at 9 µM; Nuclear receptor coactivator 2 (Homo sapiens), Q15596;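 active = inhibition above the mean inhibition of all tested compounds plus 3 SD, set per campaign, cut at about 52% in these data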;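 also: 0% = DMSO treated cells and 100% = cells given Gossypol at 36 µM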
Target sequence (Q15596 whole entry, looked up, the tested form may be a part): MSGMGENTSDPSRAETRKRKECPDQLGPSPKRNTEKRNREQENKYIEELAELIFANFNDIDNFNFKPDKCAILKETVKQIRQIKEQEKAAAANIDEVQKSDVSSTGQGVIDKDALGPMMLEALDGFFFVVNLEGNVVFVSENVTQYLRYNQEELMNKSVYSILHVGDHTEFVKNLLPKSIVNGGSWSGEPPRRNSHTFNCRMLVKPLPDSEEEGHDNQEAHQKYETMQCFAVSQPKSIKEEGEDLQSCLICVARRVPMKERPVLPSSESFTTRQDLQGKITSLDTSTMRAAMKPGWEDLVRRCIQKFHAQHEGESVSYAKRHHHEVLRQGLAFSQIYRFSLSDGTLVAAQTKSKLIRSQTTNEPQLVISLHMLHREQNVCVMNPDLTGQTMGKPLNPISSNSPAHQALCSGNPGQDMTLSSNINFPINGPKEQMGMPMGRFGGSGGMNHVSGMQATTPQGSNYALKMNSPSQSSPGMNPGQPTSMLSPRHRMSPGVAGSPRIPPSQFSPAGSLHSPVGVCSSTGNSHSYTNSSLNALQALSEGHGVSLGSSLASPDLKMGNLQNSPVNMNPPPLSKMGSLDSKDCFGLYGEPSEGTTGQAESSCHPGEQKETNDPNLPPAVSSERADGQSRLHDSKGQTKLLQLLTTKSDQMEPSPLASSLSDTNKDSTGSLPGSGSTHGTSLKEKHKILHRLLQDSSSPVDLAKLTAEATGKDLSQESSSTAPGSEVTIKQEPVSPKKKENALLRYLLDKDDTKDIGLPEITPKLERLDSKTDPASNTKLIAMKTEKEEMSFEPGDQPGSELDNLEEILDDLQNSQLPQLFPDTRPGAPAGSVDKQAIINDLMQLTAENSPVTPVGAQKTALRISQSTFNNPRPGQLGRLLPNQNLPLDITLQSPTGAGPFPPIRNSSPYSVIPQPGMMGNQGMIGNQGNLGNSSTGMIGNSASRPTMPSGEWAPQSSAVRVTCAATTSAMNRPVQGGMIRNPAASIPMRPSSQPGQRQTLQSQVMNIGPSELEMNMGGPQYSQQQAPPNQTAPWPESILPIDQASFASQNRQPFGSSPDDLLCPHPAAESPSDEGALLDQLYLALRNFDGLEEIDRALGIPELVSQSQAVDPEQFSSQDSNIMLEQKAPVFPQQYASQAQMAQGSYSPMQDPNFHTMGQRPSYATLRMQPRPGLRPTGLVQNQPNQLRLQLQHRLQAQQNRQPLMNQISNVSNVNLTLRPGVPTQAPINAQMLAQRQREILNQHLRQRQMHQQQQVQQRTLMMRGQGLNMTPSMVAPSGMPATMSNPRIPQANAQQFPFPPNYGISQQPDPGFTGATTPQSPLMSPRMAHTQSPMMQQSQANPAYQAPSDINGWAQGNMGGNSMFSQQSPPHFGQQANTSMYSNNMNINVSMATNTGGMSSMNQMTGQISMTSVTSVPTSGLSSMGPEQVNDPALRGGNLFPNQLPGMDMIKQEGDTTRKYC
NCOA1 inh: SRC1 coactivator transcriptional activity inhibitors, primary screen, cell-based, luminescence; Nuclear receptor coactivator 1 (Homo sapiens), Q15788; HEK293 GAL4-SRC1 luciferase reporter; inhibition, % at 3.6 µM; 0.12% of 360,000 active; AID 588354, 2011;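 active = inhibition above the campaign mean plus 3 SD, with each screening campaign given its own cutoff, cut at about 60% in these data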;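 also: 0% = DMSO treated cells and 100% = gossypol at 36 µM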
LRH-1 inv ag: LRH-1 (NR5A2) inverse agonists, primary screen, cell-based, luminescence, HEK293T, StAR-luciferase reporter. Nuclear receptor subfamily 5 group A member 2 (Homo sapiens), O00482. LRH-1 transfected, 24 h. inhibition, % at 3.6 µM. 0.13% of 360,000 active;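 active = inhibition above the mean inhibition of all tested compounds plus 3 SD, cut at about 73% in these data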;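 also: 0% = DMSO wells and 100% = reporter-only cells lacking LRH-1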
NR2F2 inh: NR2F2 transcriptional activity inhibitors, primary screen, cell-based, luciferase reporter, HEK293T, luminescence | inhibition, % at 8.6 µM | COUP transcription factor 2 (Homo sapiens), P24468 | AID 686940, 2013 | HEK293T NGFI-A luciferase reporter | 0.7% of 370,000 active;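 active = inhibition above a per-plate cutoff, mean inhibition of test wells between control levels plus 3 SD, cut at about 38% in these data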;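 also: cells cotransfected with COUP-TFII expression vector driving the NGFI-A reporter; 0% = median of COUP-TF2 test wells and 100% = reporter-only cells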
Starred values were filed as active, the others as inactive; . = no result shown.

SMILES	Gli-Sufu antag	SRC3 inh	NCOA2 inhibitor	NCOA1 inh	LRH-1 inv ag	NR2F2 inh
N=c1n(Cc2ccccc2)c2ccccc2n1CC(O)COc1ccc(Cl)cc1Cl (stereo not drawn)	56*	16	-6	-22	-1	-3
Cc1cc(C(=O)CN2C(=O)c3ccccc3S2(=O)=O)c(C)n1-c1ccccc1	15	-5	41	-12	-10	35
Cc1cccc(-c2nnc3n2N=C(c2ccccc2)CS3)c1	6	13	10	-10	29	14
O=C1CN(C(=O)C2CCCCC2)C=CN1CCc1ccccc1Br	.	.	.	.	.	-1
Cc1cccc(-c2nnc(SCC(=O)Nc3cccc4ccccc34)n2Cc2ccco2)c1	.	.	18	.	.	26
Cc1cccc(Cn2cc(COC(=O)N(C)Cc3ccccc3)nn2)c1	.	.	-17	.	.	-26
Cc1ccc2cccc(OC(=O)c3cccnc3Oc3ccccc3)c2n1	.	.	-10	.	.	2
COc1ccccc1CNC(=O)CCS(=O)(=O)Cc1ccc(C)cc1	-9	5	3	8	-19	-5
O=S(=O)(c1cccc(Br)c1)N1CCN(c2ncnc3scc(-c4ccccc4)c23)CC1	2	-38	20	-6	13	7
Cc1cc(C)c(S(=O)(=O)/N=C2/C=C(Sc3ncn[nH]3)C(=O)c3ccccc32)cc1C	1	71*	62*	36	64	62*
Cc1cc(N2CCN(S(=O)(=O)c3ccc(Cl)c(Cl)c3)CC2)c2ccccc2n1	31	10	19	18	3	19
CCOC(=O)c1cc2sccc2n1CC(=O)N1CCc2ccccc21	30	67*	-3	39	0	-8
Cn1c(=O)c(=O)n(C)c2cc(S(=O)(=O)N3CCN(Cc4ccc(F)cc4)CC3)ccc21	.	.	12	.	.	13
Nc1nccc(-c2ccc(-n3cnc4ccccc43)cc2)n1	-34	39	12	35	3	42*
Nc1ccc2oc(-c3cccc4ccccc34)nc2c1	3	-18	55*	3	-13	37
Cc1ccc(Nc2nc(-c3ccc(O)c(O)c3)cs2)nc1	64*	.	14	.	.	-17
CC(C)(C)c1ccc(-c2cc(N)n[nH]2)cc1	7	14	55*	14	-29	2
c1cnc2c(c1)ccc1cccnc12	76*	46	10	-8	58	5
CC(Sc1nc2ccccc2[nH]1)C(=O)NC1CCCCC1C (stereo not drawn)	-13	12	5	3	23	13
CCOC(=O)C1=C(C(=O)OCC)C2N(Cc3ccc(Br)cc3)c3ccccc3[C@@]23C[C@@H](C(=O)OC)N(S(=O)(=O)c2ccc(Br)cc2)C3=N1 (stereo partly drawn)	.	.	-9	.	.	-21
C=CC(=O)Nc1cccc(Nc2nc(N[C@H]3CC[C@H](N(C)C)CC3)nc3c2ncn3C(C)C)c1	76*	87*	.	88*	98*	.
C[C@H]1C(c2ccccc2F)O[C@]2(C[C@H](O)c3ccccc3O2)C[C@@H]1O (stereo partly drawn)	.	.	-10	.	.	3
Cc1cc(N2CCN(C(=O)OC(C)(C)C)C[C@@H]2C)ccc1Br	.	.	5	.	.	7
C[C@]12Cc3ccccc3C1CC1=N[C@@H](c3ccc(C(F)(F)F)cc3)O[C@@]13C[C@@H]2C(=O)N3Cc1ccncc1 (stereo partly drawn)	.	.	-22	.	.	-1
CC(=O)[C@]1(O)Cc2c(O)c3c(c(O)c2[C@@H](O[C@H]2C[C@H](N)[C@H](O)[C@H](C)O2)C1)C(=O)c1ccccc1C3=O	81*	.	.	.	.	.
SMILES	Gli-Sufu antag	SRC3 inh	NCOA2 inhibitor	NCOA1 inh	LRH-1 inv ag	NR2F2 inh
COc1cccc(/C=N/Nc2nccnc2Cl)c1O	68*	44	5	8	32	-60
COC(=O)[C@]1(CC(C)C)NC=C(C(=O)c2ccccc2)[C@@H]1c1cccc(C(F)(F)F)c1	.	.	-5	.	.	14
O=C(NCCc1ccccc1Cl)[C@@H]1CCCN1C(=O)[C@@H](NS(=O)(=O)c1ccc(F)cc1F)c1ccccc1	.	.	-3	.	.	7
CC(C)C[C@H](NC1(C(=O)NC2CCCCC2)CCCCC1)C(=O)NCC(c1ccccc1)c1ccccc1	.	.	.	.	.	26
CC[C@@H](C(=O)[C@@H](C)[C@@H](O)[C@H](C)CCc1ccc(C)c(O)c1C(=O)O)[C@H]1O[C@](CC)([C@H]2CC[C@](O)(CC)[C@H](C)O2)C[C@@H]1C	82*	53	9	-1	52	-39
Cc1cc(O)c2c(c1O)C(=O)[C@]13C(=C2O)C(=O)[C@@H]2[C@@H](O)[C@H]1[C@@H]1[C@H](O)[C@H]3C(=O)C3=C(O)c4c(O)cc(C)c(O)c4C(=O)[C@]312	78*	75*	.	72*	96*	.
CC(C)c1ccc(Nc2nc(CC(=O)O)cs2)cc1	-95	-83	-69	-97	-151	-61
CCOC(=O)CC[C@@H]1CC[C@]2(CCCN(Cc3nccs3)C2)O1	.	.	22	.	.	-4
O=C(/C=C/c1ccc(Cl)cc1)NC(=S)Nc1ccc(NC(=O)c2ccco2)cc1	5	52	-45	68*	1	13
CN(C)CCNc1ccc(CO)c2sc3ccc(O)cc3c(=O)c12	77*	28	-203	79*	68	-85
COc1cccc(/C=N/NC(=O)c2c(C)nc3ccc(Br)cn23)c1O	88*	79*	.	78*	99*	.
CCN1C(C(=O)Nc2cc(C)on2)=C(O)c2ccccc2S1(=O)=O	1	-16	8	8	-14	15
Cc1ccc(Nc2nc(-c3c(C)nc4ccccn34)cs2)cc1	62*	17	38	-45	-3	-48
O=C(Nc1nc(-c2ccccc2)cs1)C1CCCN(S(=O)(=O)c2ccccc2)C1 (stereo not drawn)	-8	38	8	26	45	44*
CC(=O)c1cc(-c2csc(C=O)c2)c(=O)n2c1CCC2	.	.	-27	.	.	2
C[C@H]1COc2cccc(F)c2S(=O)(=O)N1C	.	.	-32	.	.	-16
COc1ccc2cc3c(N)nn(C(=O)c4ccc(F)cc4)c3nc2c1	-21	49	31	60	20	34
CCc1ccc(/C=C2\SC(=S)N(CCCC(=O)Nc3cc(C)on3)C2=O)cc1	.	1	77*	14	9	24
C=C1C(=O)C23CCC4C(C)(C(=O)OC)CCCC4(C)C2CCC1(O)C3 (stereo not drawn)	44	10	68*	36	42	78*
COc1cccc(C2c3c(ncn(-c4ccccc4)c3=N)Oc3ccc4ccccc4c32)c1OC (stereo not drawn)	.	.	.	.	.	10
